Screening data: PubChem, National Center for Advancing Translational Sciences (NCATS)
Rows were chosen to be rich in hits. Some 7.9% of all compounds tested hit in one or more screens of this group.
KB-3-1 cytotox: KB-3-1 parental cell cytotoxicity; KB-3-1 viability, CellTiter-Glo ATP luminescence, 72 h; Potency, µM (highest dose often 46.1 µM), actives largely listed as cytotoxic; 400,000 compounds, 1.4% hits; note: % is set by controls: 0 for no effect and ±100 for the full control effect; nearly all actives have a fitted effect of over 60% in size
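Cytotoxicity measured as CellTiter-Glo luminescence after 72 h at 37 C. Compound titrations were pinned onto drug-naive KB-3-1 parental adenocarcinoma cells grown in DMEM with 10% FBS, and normalized data fitted to concentration-response curves.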
KB-V1 MDR tox: kills drug-selected multidrug resistant KB-V1 cells | KB-V1 MDR cells viability, CellTiter-Glo, 72 h | Potency, µM (series often up to 46.1 µM), most hits filed as cytotoxic | 400,000 compounds, 3.4% hits | AID 1347076; note: % is set by controls: 0 for no effect and ±100 for the full control effect; nearly all actives have a fitted effect of over 60% in size
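Potencies derive from concentration-effect curves fitted to normalized luminescence (CellTiter-Glo) of KB-V1 cells treated for 72 h at 37 degrees C in phenol-red-free DMEM containing 10% FBS.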
SW480 rerep: inducers of DNA re-replication in SW480 colon cancer cells. SW480 DNA re-replication, Hoechst DNA content imaging, 48 h. 340,000 compounds, 1.8% hits. Potency, µM (series often up to 46.1 µM), for the others: at the top dose re-replication activation, most hits filed as activators; note: % of control where 0% means no effect; nearly all actives have a fitted effect of over 55% in size
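Readout is total intensity of Hoechst-stained nuclei, excited at 405 nm and collected at 500-530 nm. Compound treatment lasted 48 hr at 37 C in 5% CO2 before staining.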
HT1080 IDH1KD tx: toxicity to HT-1080 IDH1 knockdown cells (counter line); HT-1080 IDH1 knockdown viability, ATP luminescence, 48 h; Potency, µM (top dose mostly 46.1 µM), for the others: at the highest dose activity, negative = toxicity, actives largely listed as cytotoxic; 360,000 compounds, 2% hits;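 note: 0% = DMSO wells and -100% = cell-free medium wells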
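In this qHTS, HT-1080 cells depleted of IDH1 are exposed for 48 h at 37 °C to compound titrations. Toxicity is scored from CellTiter-Glo luminescence, with DMSO as full viability and medium alone as none.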
MCF10A rereplic: DNA re-replication induction in MCF 10a cells; MCF 10A DNA re-replication, Hoechst nuclear intensity, 48 h; Potency, µM (series often up to 46.1 µM), for inactives: top-dose activity, positive = re-replication, usual class: activators; 350,000 compounds, 2.9% hits; AID 624296; note: % of control where 0% means no effect; nearly all actives have a fitted effect of over 50% in size
HT1080NT lethal: kills 2HG-producing HT-1080-NT fibrosarcoma cells; HT-1080-NT fibrosarcoma viability, CellTiter-Glo ATP luminescence, 48 h; Potency, µM (series often up to 46.1 µM), for the others: at the highest dose activity, negative = less viability, hits mostly cytotoxic; 360,000 compounds, 1.6% hits; AID 686970;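 note: NT is the 2HG producing partner of a matched IDH1 knockdown line; 0% = DMSO-treated cells and -100% = media-only wells without cells; nearly all actives have a fitted effect of over 55% in size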
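HT-1080-NT; 750 cells/well; 5% FBS RPMI; 48 h compound, 37 degrees C; CellTiter-Glo luminescence; curve fitting and curve-class assignment.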
* hit, by the source's call; [ ] = another dose, or the depositor's remark. Calls come from the whole dose curve; as a rule, active = well fitted curve in the direction sought with a large enough effect; inconclusive = small, poorly fitted or top-dose-only effect, or another doubt; inactive = no such curve, though single readings can be large; an effect the other way counts as inactive or inconclusive. Potency is the fitted concentration of half-maximal effect.

Results for Cc1ccc(CNC(=O)c2ccc(NS(=O)(=O)c3c(C)noc3C)cc2)cc1 ?
KB-3-1 cytotox: inactive; KB-V1 MDR tox: inactive; SW480 rerep: -6%; HT1080 IDH1KD tx: -6%; MCF10A rereplic: 4%; HT1080NT lethal: -4%

What do the screens show for `CCOc1ccc(OCc2ccc(C(=O)NCc3ccncc3)o2)cc1`?
KB-3-1 cytotox: inactive; KB-V1 MDR tox: inconclusive; SW480 rerep: -2%; HT1080 IDH1KD tx: 3%; MCF10A rereplic: 18µM*; HT1080NT lethal: -15%

How did O=C(O)c1cc(Cl)ccc1-c1ccc(/C=C/c2cc(C(F)(F)F)[nH]c(=O)n2)o1 do in these assays?
KB-3-1 cytotox: inactive; KB-V1 MDR tox: inconclusive; SW480 rerep: inconclusive; HT1080 IDH1KD tx: 16%; MCF10A rereplic: 18µM*; HT1080NT lethal: 6%

Results for CC(=O)Nc1cccc(OCc2cccc([N+](=O)[O-])c2)c1 ?
KB-3-1 cytotox: inconclusive; KB-V1 MDR tox: 13µM*; SW480 rerep: 2%; HT1080 IDH1KD tx: 6%; MCF10A rereplic: 3%; HT1080NT lethal: 5%

What do the screens show for `CCOC(=O)CSc1nc(-c2ccccn2)ncc1OC`?
KB-3-1 cytotox: inactive; KB-V1 MDR tox: inconclusive; SW480 rerep: 0%; HT1080 IDH1KD tx: 8%; MCF10A rereplic: inconclusive; HT1080NT lethal: 7%

Results for COc1ccc(N(CC(=O)N2CCc3ccccc32)S(=O)(=O)c2c(C)noc2C)cc1 ?
KB-3-1 cytotox: inconclusive; KB-V1 MDR tox: 10µM*; SW480 rerep: 0%; HT1080 IDH1KD tx: -20%; MCF10A rereplic: inconclusive; HT1080NT lethal: -4%

What do the screens show for `COC(=O)c1ccc(NCN2C(=O)C3C4CCC(C4)C3C2=O)cc1` (stereo not given)?
KB-3-1 cytotox: inactive; KB-V1 MDR tox: inconclusive; SW480 rerep: -11%; HT1080 IDH1KD tx: 2%; MCF10A rereplic: -10%; HT1080NT lethal: 0%

What do the screens show for `CC(=O)c1ccc(NS(=O)(=O)c2cc3c(cc2C)N(C(C)=O)CCO3)cc1`?
KB-3-1 cytotox: inactive; KB-V1 MDR tox: inactive; SW480 rerep: -3%; HT1080 IDH1KD tx: -5%; MCF10A rereplic: 1%; HT1080NT lethal: 12%

Results for CC(=O)Nc1cccc(OCc2ccc(S(=O)(=O)Cc3ccccc3)cc2)c1 ?
KB-3-1 cytotox: inactive; KB-V1 MDR tox: 18µM*; SW480 rerep: -38%; HT1080 IDH1KD tx: -7%; MCF10A rereplic: 5%; HT1080NT lethal: -1%

What do the screens show for `CCc1cc2c(COC(=O)c3cccc(NS(C)(=O)=O)c3)cc(=O)oc2cc1O`?
KB-3-1 cytotox: inactive; KB-V1 MDR tox: inactive; SW480 rerep: 28%; HT1080 IDH1KD tx: inconclusive; MCF10A rereplic: 9.2µM*; HT1080NT lethal: inconclusive

Results for CC(C)N1CCC(N2CCN(Cc3ccc(-c4ccc(Cl)cc4)o3)CC2CCO)CC1 (stereo not given) ?
KB-3-1 cytotox: inconclusive; KB-V1 MDR tox: inactive; SW480 rerep: inconclusive; HT1080 IDH1KD tx: 21µM*; MCF10A rereplic: 62%; HT1080NT lethal: 16µM*

What do the screens show for `CC(=O)OCC1=C(C(=O)O)N2C(=O)C(NC(=O)C(C)Cn3nc(C)c(Cl)c3C)C2SC1` (stereo not given)?
KB-3-1 cytotox: inactive; KB-V1 MDR tox: inactive; SW480 rerep: -17%; HT1080 IDH1KD tx: -2%; MCF10A rereplic: inconclusive; HT1080NT lethal: -3%

What do the screens show for `O=C(CC1SC(=O)N(Cc2ccccc2Cl)C1=O)Nc1nccs1` (stereo not given)?
KB-3-1 cytotox: inactive; KB-V1 MDR tox: inactive; SW480 rerep: 26%; HT1080 IDH1KD tx: -8%; MCF10A rereplic: 3%; HT1080NT lethal: -5%

What do the screens show for `COc1cccc(NC(=O)Nc2cnccn2)c1`?
KB-3-1 cytotox: inactive; KB-V1 MDR tox: inactive; SW480 rerep: 5%; HT1080 IDH1KD tx: -8%; MCF10A rereplic: -12%; HT1080NT lethal: -18%

How did CCCCNC(=O)COC(=O)c1c2c(nc3ccccc13)CCC2 do in these assays?
KB-3-1 cytotox: inactive; KB-V1 MDR tox: inactive; SW480 rerep: -5%; HT1080 IDH1KD tx: -13%; MCF10A rereplic: -2%; HT1080NT lethal: -10%

How did Cc1cc(C)nc(N2CCC(C(=O)NCCc3ccc(F)cc3)CC2)n1 do in these assays?
KB-3-1 cytotox: inactive; KB-V1 MDR tox: 13µM*; SW480 rerep: -9%; HT1080 IDH1KD tx: 0%; MCF10A rereplic: 0%; HT1080NT lethal: 1%

What do the screens show for `Cc1ccc(Cl)cc1N1CCN(C(=O)c2noc(C)c2[N+](=O)[O-])CC1`?
KB-3-1 cytotox: inactive; KB-V1 MDR tox: inactive; SW480 rerep: inconclusive; HT1080 IDH1KD tx: inconclusive; MCF10A rereplic: 13%; HT1080NT lethal: inconclusive

Results for COC(=O)C1=C[C@@H](C(=O)OC)[C@@H]2C3=C(C(=O)[C@@]2(C)NC(=O)c2ccccc2)[C@H](c2ccccc2)[C@@H]2C(=O)NC(=O)[C@@H]2[C@@H]3C1 ?
KB-3-1 cytotox: inactive; KB-V1 MDR tox: inactive; SW480 rerep: -3%; HT1080 IDH1KD tx: 24%; MCF10A rereplic: -10%; HT1080NT lethal: 14%

What do the screens show for `O=C(O)CCn1ccc2cc(S(=O)(=O)N3CCCCCC3)ccc21`?
KB-3-1 cytotox: inactive; KB-V1 MDR tox: inactive; SW480 rerep: 9%; HT1080 IDH1KD tx: -5%; MCF10A rereplic: -3%; HT1080NT lethal: -4%

Results for COc1ccc(OC)c2sc(N3CCN(C(=O)CCS(=O)(=O)c4ccc(F)cc4)CC3)nc12 ?
KB-3-1 cytotox: inactive; KB-V1 MDR tox: inconclusive

How did COc1ccc(CCN2C(=O)c3ccccc3NC2c2cc(Cl)c(O)c(OC)c2)cc1 (stereo not given) do in these assays?
KB-3-1 cytotox: inconclusive; KB-V1 MDR tox: inconclusive; SW480 rerep: 8.2µM*; HT1080 IDH1KD tx: 2.9µM*; MCF10A rereplic: 2.6µM*; HT1080NT lethal: 1.6µM*

What do the screens show for `C=CCOC(=O)C1=C[C@@H](c2ccc(Br)cc2)[C@H](CCCO)[C@@H](OCC)O1`?
KB-3-1 cytotox: inactive; KB-V1 MDR tox: inactive; SW480 rerep: -10%; HT1080 IDH1KD tx: -5%; MCF10A rereplic: inconclusive; HT1080NT lethal: -2%

How did CCC1=C(OC(=O)N(CC)CC)N2C(=O)OC(=NCCOC)[C@]2(Cc2ccccc2)[C@H]2C1=CC[C@H]1C(=O)NC(=O)[C@H]12 do in these assays?
KB-3-1 cytotox: inactive; KB-V1 MDR tox: inactive; SW480 rerep: -7%; HT1080 IDH1KD tx: 2%; MCF10A rereplic: 14%; HT1080NT lethal: -4%
